Data reported in the supplement of paper PMC7411640.
Counter-ions that a name gives are not always drawn.

System: MDA-MB-468
Test: phospho-S6 immunofluorescence (DAPI-normalised), per-plate z-score; higher = higher phospho-S6 signal (less pathway suppression)
Details: 24 h
Method: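 GPCR-targeted compound library (MedChemExpress HY-L006) tested on MDA-MB-468 PTEN-null TNBC cells in 384-well plates at 0.1, 1 or 10 uM, combined with vehicle, GDC0941 450 nM or lapatinib 1 uM, for 24 h. Phospho-S6 (S240/244) immunofluorescence normalised to DAPI and expressed as a per-plate z-score; values are the mean of biological triplicates.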

Structure (SMILES) | phospho-S6 immunofluorescence (z-score) (co-treatment: GDC0941 450 nM) | phospho-S6 immunofluorescence (z-score) (co-treatment: lapatinib 1 uM) | phospho-S6 immunofluorescence (z-score) (co-treatment: vehicle)
C[N+](C)(C)CCOC(N)=O [Carbamoylcholine (chloride)] (compound 10 µM) | 0.06 | 0.02 | 0.87
CC(C)=CCC[C@](C)(O)[C@H]1CC[C@]2(C)[C@@H]1[C@H](O)C[C@@H]1[C@@]3(C)CC[C@H](O)C(C)(C)[C@@H]3[C@@H](O)C[C@]12C [(20S)-Protopanaxatriol] (compound 10 µM) | -1.71 | -2.12 | -0.03
CC(NCCc1ccc(O)cc1)C(O)c1ccc(O)cc1 (configuration not stated) [Ritodrine (hydrochloride)] (compound 10 µM) | -0.01 | 1.26 | 0.06
COc1cc2nc(N3CCN(C(=O)C4COc5ccccc5O4)CC3)nc(N)c2cc1OC (configuration not stated) [Doxazosin (mesylate)] (compound 10 µM) | -3.46 | -7.7 | -8.17
COc1cc(N)c(Cl)cc1C(=O)NC1CCN(Cc2ccccc2)CC1 [Clebopride (malate)] (compound 10 µM) | 0.46 | -0.14 | 0.29
CC(C)NCC(O)c1ccc(O)c(O)c1 (configuration not stated) [Isoprenaline (hydrochloride)] (compound 10 µM) | 0.63 | 2.74 | 1.65
Nc1nccc(/C=C/c2ccccc2)n1 (compound 10 µM) | -1.32 | -0.81 | 0.3
CC(=O)Oc1cc(C(C)C)c(OCCN(C)C)cc1C [Moxisylyte (hydrochloride)] (compound 10 µM) | 0.49 | -0.11 | -1.23
COc1ccc2c(c1OC)C(=O)O[C@@H]2[C@H]1c2c(cc3c(c2OC)OCO3)CCN1C [Noscapine] (compound 10 µM) | 0.49 | 0.12 | 0.47
